“And” between values parts separate entries of the source, which are not always exact repeats. Equal values may be shown once. Records with an inconclusive call do not appear. A call without a number means that no potency is given here. Some compounds were tested as several samples or in several runs, with calls that do not always agree. The source made the active and inactive calls. Unless noted, calls follow the shape of the dose curve; as a rule, active = well fitted curve in the direction sought with a large enough effect in the repeat runs; inconclusive = weak or mixed curves; inactive = no such curve, though single readings can be large; an effect the other way counts as inactive or inconclusive.
What was measured:
[1] = qHTS assay to test for compound auto fluorescence at 460 nm (blue) in HEK293 cell free culture (AID 720681)
In short: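 Blue fluorescence (Ex 405/Em 460 nm, triamterene-equivalent) was read immediately after pin transfer of compound or DMSO into medium (DMEM, 10% FBS) without cells.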

[2] = qHTS assay to test for compound auto fluorescence at 535 nm (green) in HEK293 cell free culture (AID 720682)
In short: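 Using fluorescein as calibrant, autofluorescence was quantified at 485/535 nm in cell-free DMEM containing 10% FBS after pintool addition of compound or vehicle.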

[3] = qHTS assay to test for compound auto fluorescence at 590 nm (red) in HEK293 cell free culture (AID 720683)
In short: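 Red-channel autofluorescence of compounds in culture medium (DMEM, 10% FBS), no cells, measured at 540/590 nm. Rose Bengal sodium is the reference fluorophore for equivalence.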

[4] = qHTS assay to test for compound auto fluorescence at 590 nm (red) in HepG2 cell free culture (AID 720684)
In short: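 No cells present: MEM + 10% FBS only. Compound pinned in, red label read (540/590 nm). Activity = fluorescence equivalent to Rose Bengal sodium.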

[5] = qHTS assay to test for compound auto fluorescence at 460 nm (blue) in HepG2 cell free culture (AID 720685)
In short: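 Cell-free plates of MEM plus 10% FBS received 23 nL compound or DMSO vehicle; blue-channel (405/460 nm) intensity scored against triamterene as reference fluorophore.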

[6] = qHTS assay to test for compound auto fluorescence at 535 nm (green) in HepG2 cell free culture (AID 720686)
[7] = qHTS assay to identify small molecule antagonists of the glucocorticoid receptor (GR) signaling pathway - cell viability counter screen (AID 720693); also: nearly all actives have a fitted effect of over 55% in size
[8] = qHTS assay for identifying genotoxic compounds that show differential cytotoxicity against isogenic chicken DT40 cell lines with known DNA damage response pathways - Rad54/Ku70 mutant cell line (AID 743015); also: nearly all actives have a fitted effect of over 60% in size; also: potency is read from the fitted curve at half-maximal effect
[9] = qHTS assay to identify small molecule antagonists of the androgen receptor (AR) signaling pathway - cell viability counter screen (AID 743033; also: nearly all actives have a fitted effect of over 45% in size; also: potency is read from the fitted curve at half-maximal effect)
[10] = qHTS assay to test for compound auto fluorescence at 460 nm (blue) in HepG2 cells (AID 720687)
In short: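 Blue-channel autofluorescence (Ex/Em 405/460 nm, triamterene-equivalent) was measured after 1 hr compound exposure at 37 C, 5% CO2. Cells were HepG2, plated overnight at 37 C in MEM plus 10% FBS.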

[11] = molecular target: Androgen receptor (Homo sapiens) (UniProt P10275); assay: qHTS assay to identify small molecule agonists of the androgen receptor (AR) signaling pathway using the MDA cell line (AID 743040; also: nearly all actives have a fitted effect of over 20% in size)
Androgen receptor (Homo sapiens), sequence (P10275 whole entry, looked up): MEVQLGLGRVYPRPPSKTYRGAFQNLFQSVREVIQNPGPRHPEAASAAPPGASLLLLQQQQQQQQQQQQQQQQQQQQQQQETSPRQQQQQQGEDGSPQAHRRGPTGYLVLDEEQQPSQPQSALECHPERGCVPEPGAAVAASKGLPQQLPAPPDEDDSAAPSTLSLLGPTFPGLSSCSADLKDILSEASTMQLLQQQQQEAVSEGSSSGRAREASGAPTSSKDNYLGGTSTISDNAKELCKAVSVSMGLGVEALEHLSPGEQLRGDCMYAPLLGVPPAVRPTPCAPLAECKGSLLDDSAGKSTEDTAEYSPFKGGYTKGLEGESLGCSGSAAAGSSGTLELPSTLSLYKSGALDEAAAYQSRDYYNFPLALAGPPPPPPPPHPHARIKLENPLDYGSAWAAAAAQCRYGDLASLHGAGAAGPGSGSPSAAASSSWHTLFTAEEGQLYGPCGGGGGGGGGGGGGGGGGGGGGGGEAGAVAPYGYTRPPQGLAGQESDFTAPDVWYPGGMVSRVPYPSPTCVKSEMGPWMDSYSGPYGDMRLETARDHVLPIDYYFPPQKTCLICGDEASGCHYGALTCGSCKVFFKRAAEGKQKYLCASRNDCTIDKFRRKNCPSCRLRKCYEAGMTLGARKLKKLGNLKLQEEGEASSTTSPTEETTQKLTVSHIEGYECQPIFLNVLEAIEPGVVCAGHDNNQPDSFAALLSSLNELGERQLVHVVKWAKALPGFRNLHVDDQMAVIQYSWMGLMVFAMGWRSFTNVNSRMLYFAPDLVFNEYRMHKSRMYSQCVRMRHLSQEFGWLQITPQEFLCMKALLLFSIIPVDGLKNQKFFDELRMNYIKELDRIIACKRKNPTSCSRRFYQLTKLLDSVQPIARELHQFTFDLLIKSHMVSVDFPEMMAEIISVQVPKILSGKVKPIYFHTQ
In short: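 Stable MMTV-luciferase reporter in MDA-kb2 cells; note the promoter carries GR as well as AR response elements. 16 h compound treatment, 37C, 0% CO2; ONE-Glo luminescence endpoint.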

[12] = molecular target: Androgen receptor (Homo sapiens) (UniProt P10275); assay: qHTS assay to identify small molecule antagonists of the androgen receptor (AR) signaling pathway using the MDA cell line (AID 743042; also: nearly all actives have a fitted effect of over 55% in size)
In short: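 Antagonist mode: compounds plus R1881 agonist added to MDA-kb2 AR-luc cells, incubated 16 h at 37C. Luciferase reporter luminescence quantified, with multiplexed CellTiter-Fluor readout for cell viability.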

[13] = molecular target: Glucocorticoid receptor (Homo sapiens) (UniProt P04150); assay: qHTS assay to identify small molecule agonists of the glucocorticoid receptor (GR) signaling pathway (AID 720691; active = well fitted activation curve with a large enough effect in the signal ratio in the repeat runs, not every such curve was filed as active; the % refers to the signal ratio); settings: GR-bla HeLa, beta-lactamase reporter ratio, 18 h; activation: at 62.4 µM (top of the series)
Glucocorticoid receptor (Homo sapiens), sequence (P04150 whole entry, looked up): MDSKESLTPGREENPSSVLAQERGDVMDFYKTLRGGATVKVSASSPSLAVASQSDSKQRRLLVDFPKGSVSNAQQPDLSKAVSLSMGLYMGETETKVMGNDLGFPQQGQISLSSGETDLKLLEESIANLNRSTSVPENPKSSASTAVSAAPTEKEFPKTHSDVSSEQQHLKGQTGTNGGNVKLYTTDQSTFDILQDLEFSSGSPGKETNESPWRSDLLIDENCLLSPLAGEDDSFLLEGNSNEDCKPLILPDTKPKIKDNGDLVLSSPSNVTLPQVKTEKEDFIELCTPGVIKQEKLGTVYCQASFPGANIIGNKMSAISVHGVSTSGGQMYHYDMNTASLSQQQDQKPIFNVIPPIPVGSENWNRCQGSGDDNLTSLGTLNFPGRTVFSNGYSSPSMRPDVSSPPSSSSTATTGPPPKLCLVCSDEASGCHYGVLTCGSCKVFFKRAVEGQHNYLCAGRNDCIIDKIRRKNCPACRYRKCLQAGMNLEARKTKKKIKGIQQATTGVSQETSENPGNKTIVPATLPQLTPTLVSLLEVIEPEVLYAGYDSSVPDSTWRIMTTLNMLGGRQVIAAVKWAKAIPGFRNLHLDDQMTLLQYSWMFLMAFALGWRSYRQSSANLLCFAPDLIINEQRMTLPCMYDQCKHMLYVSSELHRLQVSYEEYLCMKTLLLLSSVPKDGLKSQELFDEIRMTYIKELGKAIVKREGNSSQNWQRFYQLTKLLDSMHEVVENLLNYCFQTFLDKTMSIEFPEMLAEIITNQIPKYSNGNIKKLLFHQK
In short: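 A HeLa cervical cancer line expressing GR and a glucocorticoid response element-driven beta-lactamase gene is treated with compounds for 18 h; LiveBLAzer B/G FRET substrate is then applied and fluorescence read.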

[14] = molecular target: Glucocorticoid receptor (Homo sapiens) (UniProt P04150); assay: qHTS assay to identify small molecule antagonists of the glucocorticoid receptor (GR) signaling pathway (AID 720692; active = well fitted inhibition curve with a large enough effect in the signal ratio in the repeat runs, not every such curve was filed as active; the % refers to the signal ratio)
In short: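 GRE-bla HeLa line, dex-stimulated (5 nM final). Compound exposure 18 h, 37 C. Beta-lactamase FRET read after 2 h RT substrate.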

[15] = qHTS assay for identifying genotoxic compounds that show differential cytotoxicity against isogenic chicken DT40 cell lines with known DNA damage response pathways - wild type cell line (AID 743012); also: nearly all actives have a fitted effect of over 60% in size; also: potency is read from the fitted curve at half-maximal effect
In short: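 300 wt DT40 cells/well; cpd (DMSO) pintool-transferred after ~0.5 h at 37 C/5% CO2; 40 h incubation; CellTiter-Glo added, 30 min RT; luminescence read.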

[16] = qHTS assay for identifying genotoxic compounds that show differential cytotoxicity against isogenic chicken DT40 cell lines with known DNA damage response pathways - Rev3 mutant cell line (AID 743014); also: nearly all actives have a fitted effect of over 55% in size; also: potency is read from the fitted curve at half-maximal effect
[17] = qHTS assay to identify small molecule antagonists of the androgen receptor (AR) signaling pathway using the MDA cell line - cell viability counter screen (AID 743041; also: nearly all actives have a fitted effect of over 45% in size; also: potency is read from the fitted curve at half-maximal effect)
In short: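 Using the breast carcinoma line MDA-kb2 AR-luc, test chemicals were co-incubated with R1881 for 16 h; CellTiter-Fluor reagent, added at 15.5 h, provided a fluorescence measure of live cells.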

[18] = molecular target: Androgen receptor (Homo sapiens) (UniProt P10275); assay: qHTS assay to identify small molecule antagonists of the androgen receptor (AR) signaling pathway (AID 743035; active = well fitted inhibition curve with a large enough effect in the signal ratio in the repeat runs, not every such curve was filed as active; the % refers to the signal ratio; also: potency is read from the fitted curve at half-maximal effect)
In short: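 In this cell-based reporter screen, compounds were tested in concentration series against R1881-activated HEK293 cells expressing beta-lactamase under UAS control; after 16 h at 37C, FRET substrate was added and fluorescence read 2 h later.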

[19] = molecular target: Androgen receptor (Homo sapiens) (UniProt P10275); assay: qHTS assay to identify small molecule agonists of the androgen receptor (AR) signaling pathway (AID 743036; active = well fitted activation curve with a large enough effect in the signal ratio in the repeat runs, with a control signal flat, not every such curve was filed as active; the % refers to the signal ratio)
In short: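 In this Tox21 qHTS, 2,000 HEK293 AR-bla cells per well were incubated with compounds for 16 h at 37C and 5% CO2. Fluorescence intensity was recorded 2 h after adding LiveBLAzer B/G FRET substrate at room temperature.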

Compound	Potency [1]	outcome [2]	outcome [3]	outcome [4]	Potency [5]	Potency [6]	Potency [7]	Potency [8]	Potency [9]	Potency [10]	outcome [11]	Potency [12]	Potency [13]	Potency [14]	Potency [15]	Potency [16]	Potency [17]	Potency [18]	outcome [19]
CNC(=O)Oc1cc(C)cc(C(C)C)c1	inactive	inactive	inactive	inactive	inactive	inactive	inactive	inactive	inactive										
Nc1c(Cl)c(Cl)c(Cl)c(Cl)c1Cl		inactive	inactive	inactive	inactive	inactive	inactive	inactive	inactive	inactive	inactive	inactive							
COC(=O)c1cc(Oc2ccc(Cl)cc2Cl)ccc1[N+](=O)[O-]	inactive	inactive	inactive	inactive	inactive	inactive	inactive	24.3 µM (active)	inactive	inactive			inactive	inactive	9.69 µM (active)	12.2 µM (active)	inactive		
CN(C)c1ccc(N)cc1	inactive	inactive	inactive	inactive	inactive	inactive	inactive	26.6 µM (active)	42.6 µM (active)			inactive			29.9 µM (active)	21.2 µM (active)	59.6 µM (active)	24 µM (active)	inactive
CC(Cc1ccc2c(c1)OCO2)NO (stereo unspecified)	inactive	inactive	inactive	inactive	inactive	inactive	inactive	inactive	inactive	inactive			inactive		inactive		inactive		
Clc1ccc(C2(Cn3cncn3)OCCO2)c(Cl)c1	inactive	inactive	inactive	inactive	inactive	inactive	inactive	inactive and 61.1 µM (active)	inactive	inactive			inactive	inactive	61.1 µM (active)	30.6 µM (active)	inactive		
Clc1ccc(C(Cl)(Cl)Cl)cc1Cl	inactive	inactive	inactive	inactive	inactive	inactive	inactive	inactive	inactive	inactive			inactive		inactive	inactive	inactive		
C=CCBr	inactive	inactive	inactive	inactive	inactive			inactive	inactive	inactive			inactive		inactive		inactive		
CCCN	inactive	inactive	inactive	inactive	inactive	inactive	inactive	inactive	inactive	inactive					inactive	inactive	inactive		

— PubChem BioAssay (Tox21)
